Measurements published in PubChem BioAssay AID1159580 (chemical genetic matrix, 2015).
In all, about 5,500 compounds went through this assay and about 2,000 (36%) were called active. Inconclusive results (about 18%) are left out. Cut-off read from the data, not from the text of the source: active = normalized growth mostly below about 0.91 (no sharp cut-off); inconclusive = no clear call, values can overlap the other calls; inactive = mostly above about 0.92. The list shows a part of the results.

Assay: chemical genetic growth profiling, strain panel (AID 1159580);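 note: tested at 20 µM; growth read once vehicle control cultures reached saturation at 30 °C; 1 = growth at the plate median or of vehicle wells; lower values mean less growth of the strain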
Conditions: S. cerevisiae deletion strains, growth OD

Measured: normalized growth

C1CNCCN1
inactive: locus YAL013W, strain DEP1, hits give low values 1.01 | locus YAL021C, strain ccr4, hits give low values 0.999 | locus YAL026C, strain drs2, hits give low values 1.02 | locus YAL030W, strain snc1, hits give low values 1.01 | locus YBL061C, strain skt5, hits give low values 1.02 | locus YBR009C, strain hhf1, hits give low values 1.01 | locus YBR021W, strain FUR4, hits give low values 0.979 | locus YBR023C, strain chs3, hits give low values 1.02 | locus YBR171W, strain sec66, hits give low values 1.02 | locus YBR229C, strain ROT2, hits give low values 0.997 | locus YBR231C, strain swc5, hits give low values 0.997 | locus YBR279W, strain paf1, hits give low values 1.01 | locus YCL011C, strain gbp2, hits give low values 1.01 | locus YCL016C, strain dcc1, hits give low values 1.01 | locus YCL029C, strain bik1, hits give low values 0.997 | locus YCL061C, strain MRC1, hits give low values 1 | locus YCL069W, strain vba3, hits give low values 1.01 | locus YCR088W, strain abp1, hits give low values 1.01 | locus YDL005C, strain med2, hits give low values 1.02 | locus YDL035C, strain GPR1, hits give low values 1.01 | locus YDL040C, strain nat1, hits give low values 1.01 | locus YDL074C, strain BRE1, hits give low values 1.03 | locus YDL101C, strain DUN1, hits give low values 1.02 | locus YDL134C, strain PPH21, hits give low values 1.01 | locus YDL185W, strain tfp1, hits give low values 1.02 | locus YDL192W, strain arf1, hits give low values 0.999 | locus YDR001C, strain nth1, hits give low values 1.01 | locus YDR069C, strain doa4, hits give low values 1.01 | locus YDR101C, strain arx1, hits give low values 0.987 | locus YDR137W, strain rgp1, hits give low values 1.03 | locus YDR150W, strain NUM1, hits give low values 1 | locus YDR159W, strain sac3, hits give low values 1.04 | locus YDR162C, strain NBP2, hits give low values 1.02 | locus YDR195W, strain ref2 1 | locus YDR297W, strain sur2, hits give low values 1.01 | locus YDR318W, strain mcm21, hits give low values 0.998 | locus YDR334W, strain swr1, hits give low values 1.01 | locus YDR335W, strain msn5, hits give low values 1.01 | locus YDR388W, hits give low values 0.996 | locus YDR392W, strain spt3, hits give low values 0.962 | locus YDR502C, strain sam2, hits give low values 0.999 | locus YEL003W, strain gim4, hits give low values 1.01 | locus YEL037C, strain rad23, hits give low values 1.01 | locus YEL061C, strain CIN8 (second series), hits give low values 1.01 | locus YEL061C, strain CIN8, hits give low values 1 | locus YER015W, strain faa2, hits give low values 0.999 | locus YER016W, strain bim1, hits give low values 0.999 | locus YER110C, hits give low values 0.988 | locus YER111C, strain swi4, hits give low values 1.02 | locus YER155C, strain BEM2 (second series), hits give low values 1 | locus YER155C, strain BEM2, hits give low values 1.01 | locus YER167W, strain BCK2, hits give low values 1.01 | locus YFR010W, strain ubp6, hits give low values 1.01 | locus YGL078C, strain dbp3, hits give low values 0.99 | locus YGL086W, strain mad1, hits give low values 0.996 | locus YGL167C, strain pmr1, hits give low values 1.02 | locus YGL173C, strain kem1, hits give low values 1.02 | locus YGL227W, strain vid30, hits give low values 1.01 | locus YGL240W, strain doc1, hits give low values 1.01 | locus YGL248W, strain PDE1, hits give low values 1 | locus YGL253W, strain hxk2, hits give low values 0.992 | locus YGR078C, strain PAC10, hits give low values 1 | locus YGR135W, strain pre9, hits give low values 1.01 | locus YGR229C, strain SMI1, hits give low values 1.02 | locus YGR252W, strain gcn5, hits give low values 0.948 | locus YHR013C, strain ard1, hits give low values 1.03 | locus YHR027C, strain rpn1, hits give low values 1.02 | locus YHR030C, strain SLT2, hits give low values 1.02 | locus YHR079C, strain IRE1 (second series), hits give low values 0.988 | locus YHR079C, strain IRE1, hits give low values 1.03 | locus YHR094C, strain hxt1, hits give low values 1 | locus YHR129C, strain ARP1, hits give low values 1.01 | locus YHR142W, strain chs7, hits give low values 1.02 | locus YHR200W, strain rpn10, hits give low values 1.01 | locus YIL066C, strain RNR3, hits give low values 1.01 | locus YIL073C, strain SPO22, hits give low values 0.983 | locus YIL125W, strain kgd1, hits give low values 1 | locus YIR030C, strain dcg1, hits give low values 1 | locus YJL092W, strain hpr5, hits give low values 1.01 | locus YJL095W, strain BCK1 (second series), hits give low values 1.02 | locus YJL095W, strain BCK1, hits give low values 1.01 | locus YJL115W, strain asf1, hits give low values 1.01 | locus YJL129C, strain trk1, hits give low values 1.01 | locus YJL134W, strain LCB3, hits give low values 1.01 | locus YJL154C, strain vps35, hits give low values 1.02 | locus YJL164C, strain tpk1, hits give low values 1.01 | locus YJL166W, strain qcr8, hits give low values 1.02 | locus YJL168C, strain set2, hits give low values 0.994 | locus YJL187C, strain SWE1 (second series), hits give low values 1.02 | locus YJL187C, strain SWE1, hits give low values 1.01 | locus YJR043C, strain POL32, hits give low values 1.01
